tim23-1 inh: tim23-1 yeast growth inhibition | S. cerevisiae tim23-1 growth, BacTiter-Glo luminescence, 24 h | inhibition, % at 20 µM | 1.3% of 330,000 active | AID 463212;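 active = growth inhibition of the mutant yeast at or above 50%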;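 note: temperature-sensitive mutant grown at 25 °C; plate controls were DMSO-treated mutant yeast for no effect and medium wells lacking yeast for full effect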
NALP3 yeast inh: inhibitors of NALP3 inflammasome in yeast. inhibition, % at 10 µM. AID 2825. 0.39% of 330,000 active. Yeast reconstituted NLRP3/ASC/caspase-1, beta-gal luminescence, 24 h;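 active = inhibition of 50% or more; inactive = inhibition below 50%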;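 note: plate controls were induced DMSO wells for no effect and uninduced yeast grown without galactose for full effect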
PfHsp90 yeast 2: reduces growth (ATP signal) of yeast expressing P. falciparum Hsp90 | S. cerevisiae expressing PfHsp90, BacTiter-Glo ATP, 48 h; yeast lacking PDR1 and PDR3 efflux regulators | inhibition, % at 9.4 µM | 0.32% of 310,000 active | AID 504621;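 active = every replicate shows inhibition above about 80%, whatever the replicate mean, limit read from the data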;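 note: 0% = DMSO neutral controls and 100% = 20 µM radicicol positive controls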
TIM10 inh: TIM10 yeast growth inhibition; S. cerevisiae TIM10 strain growth, BacTiter-Glo luminescence, 24 h; inhibition, % at 10 µM; 1.4% of 330,000 active;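 active = inhibition of 40% or more at the single tested concentration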;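 note: wild-type TIM10 isogenic control strain grown at permissive 25 °C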
tim10-1 inh: tim10-1 yeast growth inhibition; S. cerevisiae tim10-1 ts strain growth, BacTiter-Glo, 24 h; inhibition, % at 20 µM; 2.2% of 330,000 active; AID 463190;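 active = inhibition of at least 40%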;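 note: mutant grown at 25 °C; 0% = DMSO wells with yeast and 100% = wells holding no yeast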
NALP3 yeast conf: NALP3 inhibition confirmation in yeast; shares compounds with NALP3 yeast inh; yeast expressing human NALP3, luminescence; inhibition, % at 10 µM; 81% of 1,300 active; in the data active = inhibition above about 48%
Casp1 ASC ctr: active in yeast caspase-1-ASC counter-screen for NALP3 inhibitors. shares compounds with NALP3 yeast inh. yeast expressing Caspase-1-ASC, luminescence counter screen. inhibition, % at 10 µM. 66% of 1,000 active. AID 488784
NALP3 yeast rt: confirmation retest of NALP3 inhibitors in yeast; yeast expressing human NALP3, luminescence read-out; AID 488794; 53% of 1,000 active; inhibition, % at 10 µM; shares compounds with NALP3 yeast inh
An asterisk follows results filed as active; . = no result given. A selection: hits, their analogues and other compounds. The true share with any hit is near 3.7%. Cut-off read from the data, not from the text of the source, unless noted: active = inhibition above about 50%; inactive = the rest.

SMILES	tim23-1 inh	NALP3 yeast inh	PfHsp90 yeast 2	TIM10 inh	tim10-1 inh	NALP3 yeast conf	Casp1 ASC ctr	NALP3 yeast rt
CCOC(=O)Cc1csc(NC(=O)c2cccc([N+](=O)[O-])c2)n1	11	59*	2	-28	-12	76*	69*	51*
COc1ccccc1C1CC(=O)Oc2cc(C)cc(C)c21 (stereo not given)	42	.	3	1	17	.	.	.
COc1ccc(C2c3sc(=O)[nH]c3SC3C4CCC(C4)C23)cc1 (stereo not given)	29	51*	43	19	28	52*	.	.
O=C(Nc1ccc(Cl)cc1)c1cc2c(cc1O)[nH]c1ccccc12	7	53*	6	15	8	77*	72*	91*
NCCNC[C@@H]1COC2(CCCCCCCCCCC2)O1	-17	59*	13	4	-11	74*	.	.
CN(C)CCNC(=O)C1(O)c2cc(Br)ccc2NC(=O)N1c1ccc(Cl)cc1 (stereo not given)	17	9	4	8	-20	.	.	.
Cc1ccc(/C(O)=C2/C(=O)C(=O)N(c3ccccn3)C2c2cccc([N+](=O)[O-])c2)cc1 (stereo not given)	16	8	6	9	-24	.	.	.
c1ccc2c(c1)Cn1c-2nc2ccccc21	30	70*	5	35	14	73*	84*	77*
CC(=O)Oc1ccc2occ(C(=O)c3cccs3)c2c1	0	75*	-7	29	-29	88*	81*	77*
O=c1oc(-c2cccc(Cl)c2)nc2c1cnn2-c1ccccc1	46	11	-24	34	24	.	.	.
NC(=S)N/N=C/c1ccccc1OCc1cccc(Cl)c1	1	56*	-31	23	16	67*	58*	40
COc1ccc(C)cc1NC(=O)C1CCN(S(=O)(=O)c2ccc3c(c2)C(C)(C)C(=O)N3C)CC1	-6	80*	-3	-1	15	47	15	17
CCc1sc(C(=O)N2CCc3ccccc32)cc1C	43	51*	8	6	9	34	.	.
O=[N+]([O-])c1ccc(N=NN(CCO)CCO)cc1	13	19	11	10	7	.	.	.
Cn1c(SCc2nc(-c3ccc(Br)cc3)no2)nnc1-c1ccco1	35	58*	-10	13	19	71*	61*	49
N#Cc1nc(-c2ccc(F)cc2)oc1N1CCCC1	19	7	-18	-5	26	.	.	.
COC(=O)c1sccc1NC(=O)c1ccc(Br)o1	8	53*	10	-1	3	38	34	46
C(=C\c1nc2ccccc2[nH]1)/c1ccccc1	43	61*	78*	31	30	84*	60*	57*
O=C(OCC(=O)N(CCc1ccccc1)Cc1ccccc1)c1ccc(F)c(S(=O)(=O)N2CCOCC2)c1	.	.	-15	.	.	.	.	.
CC12CCC(=O)CC1CCC1C2CCC2(C)C1CCC2(O)C(=O)CO (stereo not given)	.	.	-2	.	.	.	.	.
CCc1noc(C)c1C(=O)Nc1ccc(C(F)(F)F)cc1	-7	50*	19	1	3	62*	49	46
Cc1ccsc1C(=O)OCC(=O)N1CC(C)CC(C)C1 (stereo not given)	18	6	.	-7	0	.	.	.
O=C(c1nnsc1S(=O)(=O)c1ccc(Cl)cc1)N1CCOCC1	35	57*	20	17	38	52*	54*	50*
CN1CCOc2ccc(S(=O)(=O)NCCc3ccc(Cl)cc3)cc21	37	11	-1	2	23	.	.	.
C/C(=N/Nc1ncc(Br)cn1)c1ccc(Br)cc1	10	55*	0	1	-7	70*	61*	52*
SMILES	tim23-1 inh	NALP3 yeast inh	PfHsp90 yeast 2	TIM10 inh	tim10-1 inh	NALP3 yeast conf	Casp1 ASC ctr	NALP3 yeast rt
O=C1CC(/C=C/c2ccncc2)=Nc2ccccc2N1	23	-1	-13	8	12	.	.	.
O=C(Nc1cc2ccccc2oc1=O)c1ccccc1	2	60*	30	13	16	73*	51*	53*
C/C(=N\NC(=S)NCc1ccccc1)c1ccc2ccccc2c1OC(F)F	34	56*	6	39	25	16	.	.
CCOC(=O)c1cnn(-c2cc(C)cc(C)c2)c1N	9	50	11	-23	-5	70*	57*	58*
Cc1ccc(OCc2cc(C(=O)N3CCC(Oc4cccnc4)CC3)no2)cc1C	28	22	14	30	36	.	.	.
O=C(NCc1ccccc1)c1cccc(COc2ccccc2Cl)c1	34	11	-21	21	34	.	.	.
O=C(O)CCC(=O)c1ccc2ccc3cccc4ccc1c2c34	38	22	.	32	39	.	.	.
CCN(CC)S(=O)(=O)c1ccc2nc(SC)sc2c1	27	75*	4	1	-2	82*	73*	66*
COC(=O)c1cccc(NC(=O)CCNC(=O)c2ccco2)c1	1	-11	2	-12	-6	.	.	.
COc1ccc(CNc2nc3nc(C)c(Cl)c(C)n3n2)cc1	28	22	5	19	17	.	.	.
C/C(=N/NC(=O)c1ccco1)c1cccc(NC(=O)c2ccc(C)o2)c1	6	-8	14	23	13	.	.	.
Cc1ccc(C(=O)c2nocc2C(=O)c2cccs2)cc1	46	55*	18	27	13	60*	73*	42
O=C(NCc1ccc(F)cc1)c1cc(-c2cccs2)on1	3	51*	-23	-13	-5	69*	45	37
CCCNC(=O)c1cc2cc([N+](=O)[O-])ccc2s1	10	52*	-8	-11	3	41	44	38
CC(C)COc1ccc(CNC(=S)Nc2ccccc2)cc1Cl	12	30	18	26	22	.	.	.
Cc1ccc(Cl)cc1N1CCN(C(=O)CSc2nnc3n2C(C)(C)Cc2ccccc2-3)CC1	4	16	.	16	2	.	.	.
Nc1ccc(S(=O)(=O)c2ccccc2)nc1	-3	-1	3	1	-8	.	.	.
CNC(=O)c1c(O)c2cccc3c2n(c1=O)CCC3	49	50*	-8	31	-14	64*	39	48
Cc1cc(Nc2ccccc2N2CCOCC2)n2ncnc2n1	8	6	17	-1	9	.	.	.
CCC1(CC)Cc2ccccc2C(C2=C(O)CC(C)(C)CC2=O)=N1	29	-25	-22	6	23	.	.	.
